Assay results as given in the supplement of paper PMC6411743.
± gives the standard deviation of the averaged measurements. About 5,400 targets were measured; listed, in parts, are those with the largest changes and a random draw of the rest.

Compound: Nc1nc2c(ncn2[C@@H]2O[C@H](COP(=O)(O)OP(=O)(O)OP(=O)(O)O)[C@@H](O)[C@H]2O)c(=O)[nH]1 [guanosine triphosphate]
Assay: NP40-soluble protein abundance relative to vehicle (solubility fold change) (ratio); higher = more soluble protein in presence of GTP
Description: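 Solubility proteome profiling in Jurkat crude lysate. Lysate was treated with Mg-GTP (0.1-10 mM) for 10 min at room temperature and 3 min at 37 °C, then solubilised with 0.8% NP40 and benzonase, followed by ultracentrifugation. Proteins were quantified by TMT10 LC-MS/MS; the value is the NP40-soluble abundance relative to the NP40-processed vehicle, from 3 independent experiments.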

UniProt Q7L5D6, sequence (Q7L5D6 whole entry): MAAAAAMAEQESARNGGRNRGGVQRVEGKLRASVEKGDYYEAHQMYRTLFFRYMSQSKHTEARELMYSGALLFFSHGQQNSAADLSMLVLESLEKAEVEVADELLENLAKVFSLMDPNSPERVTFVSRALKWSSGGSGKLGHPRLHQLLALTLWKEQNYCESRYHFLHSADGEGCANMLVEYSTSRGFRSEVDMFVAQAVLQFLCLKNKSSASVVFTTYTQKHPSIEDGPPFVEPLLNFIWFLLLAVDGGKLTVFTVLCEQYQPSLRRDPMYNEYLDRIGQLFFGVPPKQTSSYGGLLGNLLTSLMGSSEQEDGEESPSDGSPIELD
UniProt Q15424, sequence (Q15424 whole entry): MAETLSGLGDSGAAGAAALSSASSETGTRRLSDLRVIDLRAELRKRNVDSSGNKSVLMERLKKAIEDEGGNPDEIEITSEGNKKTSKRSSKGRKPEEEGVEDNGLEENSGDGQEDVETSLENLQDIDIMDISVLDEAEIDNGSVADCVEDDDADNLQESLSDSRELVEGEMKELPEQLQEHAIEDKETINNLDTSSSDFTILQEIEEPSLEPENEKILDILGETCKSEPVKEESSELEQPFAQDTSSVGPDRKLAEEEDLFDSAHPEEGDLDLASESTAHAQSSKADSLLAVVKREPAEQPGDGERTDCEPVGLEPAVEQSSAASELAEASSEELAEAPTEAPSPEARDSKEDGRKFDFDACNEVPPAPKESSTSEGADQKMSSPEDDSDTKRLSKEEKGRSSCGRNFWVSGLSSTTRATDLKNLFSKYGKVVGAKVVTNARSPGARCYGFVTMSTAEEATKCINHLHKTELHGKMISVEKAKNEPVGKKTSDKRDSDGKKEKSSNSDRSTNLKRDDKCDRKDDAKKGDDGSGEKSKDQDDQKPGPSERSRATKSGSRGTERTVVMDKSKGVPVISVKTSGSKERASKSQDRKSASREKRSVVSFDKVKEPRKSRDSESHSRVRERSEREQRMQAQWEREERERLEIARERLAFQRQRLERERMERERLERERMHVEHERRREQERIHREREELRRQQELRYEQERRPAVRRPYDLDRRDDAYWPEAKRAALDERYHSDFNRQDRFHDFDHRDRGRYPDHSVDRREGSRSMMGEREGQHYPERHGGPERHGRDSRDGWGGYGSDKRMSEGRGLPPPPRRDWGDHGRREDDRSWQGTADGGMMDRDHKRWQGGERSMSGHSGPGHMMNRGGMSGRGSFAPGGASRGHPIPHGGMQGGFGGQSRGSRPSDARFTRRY
UniProt Q12789, sequence (Q12789 whole entry): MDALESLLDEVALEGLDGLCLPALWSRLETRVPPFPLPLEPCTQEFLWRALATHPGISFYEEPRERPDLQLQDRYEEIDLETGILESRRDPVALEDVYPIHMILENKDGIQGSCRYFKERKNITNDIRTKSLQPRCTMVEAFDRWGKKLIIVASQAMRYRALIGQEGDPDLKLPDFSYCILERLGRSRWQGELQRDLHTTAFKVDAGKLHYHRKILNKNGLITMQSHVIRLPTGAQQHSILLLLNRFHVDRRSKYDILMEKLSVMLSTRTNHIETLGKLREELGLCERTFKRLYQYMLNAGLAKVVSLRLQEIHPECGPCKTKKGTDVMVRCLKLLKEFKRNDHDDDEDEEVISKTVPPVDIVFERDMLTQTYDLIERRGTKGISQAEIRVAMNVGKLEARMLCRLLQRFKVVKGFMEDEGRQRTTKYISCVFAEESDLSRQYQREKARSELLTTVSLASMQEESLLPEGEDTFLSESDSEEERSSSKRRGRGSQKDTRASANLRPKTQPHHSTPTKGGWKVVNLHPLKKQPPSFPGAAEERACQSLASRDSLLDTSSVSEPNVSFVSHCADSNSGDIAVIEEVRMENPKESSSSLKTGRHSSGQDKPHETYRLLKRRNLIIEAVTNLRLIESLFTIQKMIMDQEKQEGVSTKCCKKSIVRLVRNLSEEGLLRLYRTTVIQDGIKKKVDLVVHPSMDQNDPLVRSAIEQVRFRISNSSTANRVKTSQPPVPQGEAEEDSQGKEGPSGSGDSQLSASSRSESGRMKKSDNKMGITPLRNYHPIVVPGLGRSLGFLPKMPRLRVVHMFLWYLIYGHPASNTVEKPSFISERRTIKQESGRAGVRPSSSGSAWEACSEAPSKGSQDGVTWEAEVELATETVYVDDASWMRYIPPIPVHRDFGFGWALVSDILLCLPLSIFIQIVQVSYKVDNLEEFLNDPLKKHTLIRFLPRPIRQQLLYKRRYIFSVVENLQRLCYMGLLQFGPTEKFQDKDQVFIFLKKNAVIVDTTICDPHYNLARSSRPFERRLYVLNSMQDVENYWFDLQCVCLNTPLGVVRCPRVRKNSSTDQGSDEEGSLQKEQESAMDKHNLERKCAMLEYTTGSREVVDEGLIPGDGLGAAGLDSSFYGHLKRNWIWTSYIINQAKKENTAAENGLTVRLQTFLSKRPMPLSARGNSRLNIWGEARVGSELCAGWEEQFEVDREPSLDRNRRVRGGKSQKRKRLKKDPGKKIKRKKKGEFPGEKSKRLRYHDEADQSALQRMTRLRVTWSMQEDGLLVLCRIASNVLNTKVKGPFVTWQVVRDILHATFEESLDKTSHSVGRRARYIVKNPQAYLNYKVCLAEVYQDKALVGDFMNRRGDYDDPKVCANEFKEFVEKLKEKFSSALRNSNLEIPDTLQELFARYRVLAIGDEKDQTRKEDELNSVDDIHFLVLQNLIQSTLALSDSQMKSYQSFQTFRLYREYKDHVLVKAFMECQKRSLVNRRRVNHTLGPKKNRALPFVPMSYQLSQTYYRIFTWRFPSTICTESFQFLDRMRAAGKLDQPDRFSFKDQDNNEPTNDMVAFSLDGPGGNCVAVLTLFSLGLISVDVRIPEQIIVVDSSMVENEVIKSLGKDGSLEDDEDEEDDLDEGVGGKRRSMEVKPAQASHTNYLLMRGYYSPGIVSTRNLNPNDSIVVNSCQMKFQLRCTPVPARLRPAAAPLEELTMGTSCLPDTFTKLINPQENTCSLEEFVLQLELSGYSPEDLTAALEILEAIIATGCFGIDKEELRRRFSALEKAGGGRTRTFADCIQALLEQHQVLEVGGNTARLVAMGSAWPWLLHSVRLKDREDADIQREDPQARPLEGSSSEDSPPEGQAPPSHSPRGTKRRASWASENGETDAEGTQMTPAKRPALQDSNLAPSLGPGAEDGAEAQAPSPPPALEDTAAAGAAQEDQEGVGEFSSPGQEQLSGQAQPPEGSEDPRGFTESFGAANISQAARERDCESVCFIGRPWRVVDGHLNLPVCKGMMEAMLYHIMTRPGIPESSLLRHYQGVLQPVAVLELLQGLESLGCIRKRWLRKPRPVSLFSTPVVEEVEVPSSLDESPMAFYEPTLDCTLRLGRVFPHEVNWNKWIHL
UniProt P61962, sequence (P61962 whole entry): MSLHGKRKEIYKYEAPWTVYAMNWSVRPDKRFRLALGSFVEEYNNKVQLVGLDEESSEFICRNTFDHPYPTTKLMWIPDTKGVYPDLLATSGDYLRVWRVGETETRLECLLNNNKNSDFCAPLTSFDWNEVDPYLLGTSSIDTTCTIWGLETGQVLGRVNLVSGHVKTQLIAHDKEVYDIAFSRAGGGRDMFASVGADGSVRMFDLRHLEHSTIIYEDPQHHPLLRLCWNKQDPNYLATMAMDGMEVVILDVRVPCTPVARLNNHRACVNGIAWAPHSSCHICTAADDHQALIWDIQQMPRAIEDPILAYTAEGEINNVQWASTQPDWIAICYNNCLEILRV

Target	NP40-soluble protein abundance (concentration: 0.1mM)	NP40-soluble protein abundance (concentration: 0.5mM)	NP40-soluble protein abundance (concentration: 1mM)	NP40-soluble protein abundance (concentration: 2mM)	NP40-soluble protein abundance (concentration: 4mM)	NP40-soluble protein abundance (concentration: 6mM)	NP40-soluble protein abundance (concentration: 8mM)	NP40-soluble protein abundance (concentration: 10mM)
UniProt Q15424|Q15424-3|Q15424-4	0.958 ± 0.048	0.938 ± 0.052	1.04 ± 0.039	1.09 ± 0.081	1.19 ± 0.066	1.25 ± 0.041	1.38 ± 0.083	1.44 ± 0.083
UniProt Q7L5D6|Q7L5D6-2	1.03 ± 0.056	0.98 ± 0.091	0.94 ± 0.047	0.975 ± 0.11	0.963 ± 0.12	0.986 ± 0.1	0.868 ± 0.053	0.887 ± 0.12
UniProt Q04656|Q04656-2|Q04656-3|Q04656-5	1.01 ± 0.13	1.01 ± 0.059	0.971 ± 0.096	1.01 ± 0.079	0.951 ± 0.052	1.02 ± 0.015	0.972 ± 0.11	0.924 ± 0.087
UniProt P61962	1.02 ± 0.081	1.08 ± 0.089	0.988 ± 0.07	1.04 ± 0.1	1.02 ± 0.057	1.01 ± 0.092	0.946 ± 0.021	0.964 ± 0.03
UniProt Q12789|Q12789-3	1.08 ± 0.051	1.08 ± 0.093	1.1 ± 0.1	1.13 ± 0.09	1.13 ± 0.1	1.1 ± 0.077	1.1 ± 0.11	1.1 ± 0.11
